Here are results for 39 compounds from PubChem BioAssay (Tox21).

Inconclusive results are not listed. Entries that show only a call come without a potency. Active and inactive are the calls of the source. Unless noted, calls follow the shape of the dose curve; as a rule, active = well fitted cell-killing curve with a large enough effect in the repeat runs; inconclusive = weak or mixed curves, or effect the other way; inactive = no such curve, though single readings can be large or run the other way.

The target in the first assay is Progesterone receptor (Homo sapiens) (UniProt P06401). The assay can be described thus: qHTS assay to identify small molecule antagonists of the progesterone receptor (PR) signaling pathway (AID 1346795; active = well fitted inhibition curve with a large enough effect in the signal ratio in the repeat runs, not every such curve was filed as active; the % refers to the signal ratio). The note with it: PR-UAS-bla HEK293T, beta-lactamase FRET ratio, 16 h; series mostly up to 92.4 µM. The method, boiled down: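 HEK293T PR-UAS-bla reporter cells in charcoal-stripped serum (2%) received compound after a 6 hr settling period, followed by R5020 agonist at 1 nM final; 16 hr incubation preceded the FRET substrate step and fluorescence measurement.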
Chain of Progesterone receptor (Homo sapiens) (P06401 whole entry, looked up): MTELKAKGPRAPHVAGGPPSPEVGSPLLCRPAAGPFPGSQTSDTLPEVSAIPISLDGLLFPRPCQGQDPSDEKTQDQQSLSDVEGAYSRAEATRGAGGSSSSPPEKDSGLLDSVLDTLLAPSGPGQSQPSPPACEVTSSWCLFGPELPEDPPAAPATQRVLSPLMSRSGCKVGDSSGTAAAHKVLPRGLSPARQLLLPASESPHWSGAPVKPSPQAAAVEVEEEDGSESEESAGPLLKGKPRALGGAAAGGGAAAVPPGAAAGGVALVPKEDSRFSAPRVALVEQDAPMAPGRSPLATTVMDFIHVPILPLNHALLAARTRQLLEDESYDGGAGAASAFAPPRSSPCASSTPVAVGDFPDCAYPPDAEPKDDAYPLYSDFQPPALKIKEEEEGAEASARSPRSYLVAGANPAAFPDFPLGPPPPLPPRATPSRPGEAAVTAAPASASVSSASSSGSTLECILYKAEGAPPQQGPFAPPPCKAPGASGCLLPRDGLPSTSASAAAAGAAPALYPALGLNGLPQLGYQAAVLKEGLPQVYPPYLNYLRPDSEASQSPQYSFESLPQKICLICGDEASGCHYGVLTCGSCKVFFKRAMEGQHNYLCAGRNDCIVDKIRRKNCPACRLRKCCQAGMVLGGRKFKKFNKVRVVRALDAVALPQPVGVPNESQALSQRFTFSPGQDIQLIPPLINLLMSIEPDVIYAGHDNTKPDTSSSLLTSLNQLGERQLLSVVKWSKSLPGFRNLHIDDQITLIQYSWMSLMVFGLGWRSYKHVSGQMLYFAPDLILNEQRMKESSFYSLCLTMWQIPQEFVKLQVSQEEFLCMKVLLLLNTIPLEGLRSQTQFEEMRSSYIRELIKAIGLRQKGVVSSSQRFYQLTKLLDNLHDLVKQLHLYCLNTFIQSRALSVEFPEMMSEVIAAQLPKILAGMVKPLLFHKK
(In qHTS, concentration-response curves come from the screen itself.)
For the compound `O=NN(CCCl)C(=O)NCCCl`, the Potency entry is “inactive”.

As for `O=C(O)CCS`, the Potency result is “inactive”.

In the case of `CSSc1ccoc1C`, the Potency entry is “inactive”.

Take `O=C1OC[C@H](Cc2cccc(O)c2)[C@H]1Cc1cccc(O)c1`: the Potency result is “inactive”.

As to `Nc1ccn([C@H]2CS[C@@H](CO)O2)c(=O)n1`, the Potency entry is “inactive”.

As to `FC(F)(F)C(F)(F)C(F)(F)C(F)(F)CCI`, the Potency entry is “inactive”.

In the case of `CCCCCCCCCCCCCCCC(=O)OCC`, the Potency result is “inactive”.

On to `Nc1ccc(N=Nc2ccc(N)cc2)cc1`, for which the Potency entry is “inactive”.

For `CC1C(C)(C)C2=C(C(=O)CCC2)C1(C)C` (stereo not drawn), the Potency result was “inactive”.

In the case of `COC(=O)c1sccc1S(N)(=O)=O`, the Potency entry was “inactive”.

As for `CCCCCCOC(=O)CCCCC`, the Potency entry is “inactive”.

Turning to `O=c1[nH][nH]c(=O)c2cc([N+](=O)[O-])ccc12`, the Potency entry was “inactive”.

`CCC(=O)OCc1ccc(OC)cc1`: the Potency entry is “inactive”.

In the case of `CNC1CCCN(c2c(F)cc3c(=O)c(C(=O)O)cn(C4CC4)c3c2OC)C1` (stereo not drawn), the Potency result is “inactive”.

For the compound `Nc1ccc(S(=O)(=O)NCc2ccccc2)cc1`, the Potency result is “inactive”.

Consider `CC(=O)N[C@@H](Cc1ccc(O)cc1)C(=O)O`, for which the Potency result is “inactive”.

`CC(C)(C)NCC(O)COc1cccc2c1C[C@H](O)[C@H](O)C2` (stereo partly drawn): the Potency result is “inactive”.

Regarding `CCC(Cl)CC(Cl)C(Cl)C(Cl)C(Cl)C(C)Cl` (stereo not drawn), the activity change, negative = inhibition is -4% [at 18.9 µM] (inactive).

`CC(C)c1ccc(C#N)cc1`: the Potency result is “inactive”.

As to `CC1=CC[C@@]23C[C@@H]1C(C)(C)[C@@H]2CC[C@H]3C`, the Potency entry was “inactive”.

`Cc1cccc2sc(N)nc12`: the Potency result was “inactive”.

Regarding `CCN(CC)CC(=O)Nc1c(C)cccc1C(=O)OC`, the Potency result is “inactive”.

On to `CN=C(N)NC(=O)Nc1c(C)cccc1C`, for which the Potency entry is “inactive”.

`CCCCCCCCCCCCCCN(C)C`: the activity change, negative = inhibition was 5.91% [at 18.9 µM] (inactive).

In the case of `C=CC(=O)NC(C)C`, the Potency entry was “inactive”.

As for `O=C(O)c1cccc(C[C@@H]2COc3ccc(OCc4nc5cc(F)ccc5s4)cc3[C@@H]2O)c1`, the Potency result is “inactive”.

Take `O=C(O)CO`: the Potency entry is “inactive”.

Consider `CCCCC[C@H](O)/C=C/[C@H]1[C@H](O)CC(=O)[C@@H]1C/C=C\CCCC(=O)O`, for which the Potency entry was “inactive”.

Regarding `Cc1ccc(N(CC2=NCCN2)c2cccc(O)c2)cc1`, the Potency result was “inactive”.

Turning to `CC(C)C(=O)OCCOc1ccccc1`, the Potency entry is “inactive”.

For the compound `O=C1CC[C@@H](C(=O)O)N1`, the Potency entry was “inactive”.

Take `CCCCOCCOC(=O)c1cccnc1`: the Potency result is “inactive”.

Regarding `COC(=O)CC(C(C)=O)C(=O)OC` (stereo not drawn), the Potency entry was “inactive”.

In the case of `CC(C)(O)c1coc(S(=O)(=O)NC(=O)Nc2c3c(cc4c2CCC4)CCC3)c1`, the Potency result was “inactive”.

For `COC(CC(C)CCCC(C)(C)O)OC` (stereo not drawn), the Potency result is “inactive”.

As for `C[C@H](CS)C(=O)N1CCC[C@H]1C(=O)O`, the Potency result was “inactive”.

With `CC(=O)Oc1cccc(O)c1`, the Potency entry is “inactive”.

On to `CSCC[C@H](NC(=O)[C@H](Cc1c[nH]c2ccccc12)NC(=O)CCNC(=O)OC(C)(C)C)C(=O)N[C@@H](CC(=O)O)C(=O)N[C@@H](Cc1ccccc1)C(N)=O`, for which the Potency result was “inactive”.

With `Cc1cccc(C)c1NC(=O)c1cc(S(N)(=O)=O)c(Cl)cc1O`, the Potency entry is “inactive”.

Tested on in another assay: not listed separately
As to the kind of experiment: qHTS assay to identify small molecule antagonists of the progesterone receptor (PR) signaling pathway - cell viability counter screen (AID 1346798). Also: nearly all actives have a fitted effect of over 50% in size. The note with it: PR-UAS-bla HEK293T viability, CellTiter-Glo luminescence, 16 h; series mostly up to 92.4 µM. The method, boiled down:
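Same-well multiplex: after 16 hr at 37C with compound and R5020 stimulation, HEK293T cells carrying a UAS-bla reporter received LiveBLAzer substrate (2 hr RT), then CellTiter-Glo (30 min RT) for luminescent viability.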
Take `O=NN(CCCl)C(=O)NCCCl`: the Potency entry is “inactive”.

As to `O=C(O)CCS`, the Potency result is “inactive”.

Take `CSSc1ccoc1C`: the Potency result was “inactive”.

As for `O=C1OC[C@H](Cc2cccc(O)c2)[C@H]1Cc1cccc(O)c1`, the Potency entry was “inactive”.

Regarding `Nc1ccn([C@H]2CS[C@@H](CO)O2)c(=O)n1`, the Potency entry is “inactive”.

With `FC(F)(F)C(F)(F)C(F)(F)C(F)(F)CCI`, the Potency entry is “inactive”.

For `CCCCCCCCCCCCCCCC(=O)OCC`, the Potency entry is “inactive”.

Turning to `Nc1ccc(N=Nc2ccc(N)cc2)cc1`, the Potency result is “inactive”.

As for `CC1C(C)(C)C2=C(C(=O)CCC2)C1(C)C` (stereo not drawn), the Potency result is “inactive”.

`COC(=O)c1sccc1S(N)(=O)=O`: the Potency entry is “inactive”.

`CCCCCCOC(=O)CCCCC`: the Potency entry is “inactive”.

Consider `O=c1[nH][nH]c(=O)c2cc([N+](=O)[O-])ccc12`, for which the Potency entry is “inactive”.

As for `CCC(=O)OCc1ccc(OC)cc1`, the Potency entry is “inactive”.

For `CNC1CCCN(c2c(F)cc3c(=O)c(C(=O)O)cn(C4CC4)c3c2OC)C1` (stereo not drawn), the Potency entry is “inactive”.

Regarding `Nc1ccc(S(=O)(=O)NCc2ccccc2)cc1`, the Potency entry is “inactive”.

Consider `CC(=O)N[C@@H](Cc1ccc(O)cc1)C(=O)O`, for which the Potency result is “inactive”.

With `CC(C)(C)NCC(O)COc1cccc2c1C[C@H](O)[C@H](O)C2` (stereo partly drawn), the Potency entry is “inactive”.

Consider `CCC(Cl)CC(Cl)C(Cl)C(Cl)C(Cl)C(C)Cl` (stereo not drawn), for which the activity change, negative = cytotoxicity was -5.89% [at 18.9 µM] (inactive).

Take `CC(C)c1ccc(C#N)cc1`: the Potency result is “inactive”.

Turning to `CC1=CC[C@@]23C[C@@H]1C(C)(C)[C@@H]2CC[C@H]3C`, the Potency result was “inactive”.

`Cc1cccc2sc(N)nc12`: the Potency result is “inactive”.

Take `CCN(CC)CC(=O)Nc1c(C)cccc1C(=O)OC`: the Potency entry was “inactive”.

On to `CN=C(N)NC(=O)Nc1c(C)cccc1C`, for which the Potency entry is “inactive”.

For `CCCCCCCCCCCCCCN(C)C`, the activity change, negative = cytotoxicity is 2.26% [at 18.9 µM] (inactive).

For `C=CC(=O)NC(C)C`, the Potency entry was “inactive”.

Turning to `O=C(O)c1cccc(C[C@@H]2COc3ccc(OCc4nc5cc(F)ccc5s4)cc3[C@@H]2O)c1`, the Potency entry was “inactive”.

Take `O=C(O)CO`: the Potency entry was “inactive”.

Consider `CCCCC[C@H](O)/C=C/[C@H]1[C@H](O)CC(=O)[C@@H]1C/C=C\CCCC(=O)O`, for which the Potency entry is “inactive”.

On to `Cc1ccc(N(CC2=NCCN2)c2cccc(O)c2)cc1`, for which the Potency entry is “inactive”.

Turning to `CC(C)C(=O)OCCOc1ccccc1`, the Potency result is “inactive”.

As for `O=C1CC[C@@H](C(=O)O)N1`, the Potency entry is “inactive”.

Turning to `CCCCOCCOC(=O)c1cccnc1`, the Potency entry was “inactive”.

Turning to `COC(=O)CC(C(C)=O)C(=O)OC` (stereo not drawn), the Potency entry is “inactive”.

With `CC(C)(O)c1coc(S(=O)(=O)NC(=O)Nc2c3c(cc4c2CCC4)CCC3)c1`, the Potency result was “inactive”.

Turning to `COC(CC(C)CCCC(C)(C)O)OC` (stereo not drawn), the Potency result is “inactive”.

Consider `C[C@H](CS)C(=O)N1CCC[C@H]1C(=O)O`, for which the Potency entry was “inactive”.

`CC(=O)Oc1cccc(O)c1`: the Potency result was “inactive”.

Turning to `CSCC[C@H](NC(=O)[C@H](Cc1c[nH]c2ccccc12)NC(=O)CCNC(=O)OC(C)(C)C)C(=O)N[C@@H](CC(=O)O)C(=O)N[C@@H](Cc1ccccc1)C(N)=O`, the Potency result was “inactive”.

For the compound `Cc1cccc(C)c1NC(=O)c1cc(S(N)(=O)=O)c(Cl)cc1O`, the Potency result is “inactive”.
